# In all, about 1,500 compounds went through this assay and about 100 (6.7%) were called active. A call without a number means that no potency is given here. Roughly 7% stayed inconclusive and do not appear here. The call rests on the fitted dose curve; in most records, active means well fitted inhibition curve with a large enough effect; inconclusive means small, poorly fitted or top-dose-only effect, or effect the other way; inactive means flat fitted curve, though single readings scatter. This excerpt belongs to a sample that is enriched for actives.
# Target: Runt-related transcription factor 1 (Homo sapiens) + Core-binding factor subunit beta (Homo sapiens) (UniProt Q01196+Q13951)
# Sequence (Q01196 whole entry, looked up): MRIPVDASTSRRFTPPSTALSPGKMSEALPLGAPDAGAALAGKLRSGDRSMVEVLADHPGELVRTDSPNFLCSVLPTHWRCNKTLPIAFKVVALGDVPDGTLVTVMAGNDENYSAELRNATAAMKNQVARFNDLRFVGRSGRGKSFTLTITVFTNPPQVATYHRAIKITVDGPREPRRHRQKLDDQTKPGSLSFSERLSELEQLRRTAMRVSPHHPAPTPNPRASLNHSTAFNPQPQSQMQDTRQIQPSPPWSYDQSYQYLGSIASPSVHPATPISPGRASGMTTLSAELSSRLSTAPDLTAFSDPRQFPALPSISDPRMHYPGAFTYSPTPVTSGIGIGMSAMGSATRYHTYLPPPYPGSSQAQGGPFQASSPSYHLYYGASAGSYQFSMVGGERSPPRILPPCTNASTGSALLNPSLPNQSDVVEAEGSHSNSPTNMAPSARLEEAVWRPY
# Sequence (Q13951 whole entry, looked up): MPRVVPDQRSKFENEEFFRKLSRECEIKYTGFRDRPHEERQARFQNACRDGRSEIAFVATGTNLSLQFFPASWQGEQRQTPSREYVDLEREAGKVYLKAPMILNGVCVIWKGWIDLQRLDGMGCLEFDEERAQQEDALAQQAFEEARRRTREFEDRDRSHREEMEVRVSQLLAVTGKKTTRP
# Experiment: qHTS Assay for Compounds Blocking the Interaction Between CBF-beta and RUNX1 for the Treatment of Acute Myeloid Leukemia: Hit Validation; further: nearly all actives have a fitted effect of over 60% in size
# Conditions: AlphaScreen CBFb-His/RUNX1-biotin binding; series mostly up to 59.8 µM
# Method in brief: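 Compounds were added to a premixed CBF-beta-His/RUNX1-biotin complex (30 nM each, 20 min) for 15 min. Nickel and streptavidin AlphaScreen beads followed for 90 min at room temperature, with emission at 440 nm […].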
# Potency means the concentration at half of the fitted maximal effect.
row,SMILES,Potency
1,CCCCNC(=O)NCCN1CCOCC1,inactive
2,NCCc1ccc(O)c(O)c1,inactive
3,COc1cc(/C=N/NC(=O)c2cncc(Br)c2)cc([N+](=O)[O-])c1O,2820 nM (active)
4,COc1cccc(NC(=O)C(=O)NCCc2ccc(F)cc2)c1,inactive
5,CCOC(=O)/C(C#N)=C/c1ccc(OC(=O)c2ccccn2)cc1,3860 nM (active)
6,COc1ccc(Oc2ncccc2[N+](=O)[O-])cc1,inactive
7,Cc1ccc(NC(=S)Nc2ccccn2)cc1C,inactive
8,C=CCNC(=S)Nc1c(C(=O)OC)[nH]c2cc(OC)ccc12,inactive
9,Cc1cccc(NC(=S)N(CCN(C)C)C(C)c2ccccn2)c1 (stereo not drawn),6870 nM (active)
10,O=C(NC(=S)NNC(=O)c1ccccc1O)c1ccco1,1260 nM (active)
11,COC(=O)/C=C(\C)N=Nc1c(O)[nH]c2ccccc12,inactive
12,CSc1ccc(C(=O)NCC(=O)O)cc1[N+](=O)[O-],inactive
13,CC(C)(C)OC(=O)N1CCCN(C(=O)Nc2ccccc2)CC1,inactive
14,CSc1ccc(NC(=O)Nc2cc(C)ccn2)cc1,inactive
15,COc1ccccc1C1CCN(C(=O)c2cccs2)CC1,inactive
16,O=C(O)c1cc(O)c2c(c1)[C@H]([C@H]1c3cc(C(=O)O)cc(O)c3C(=O)c3c(O[C@@H]4OC(CO)C(O)C(O)C4O)cccc31)c1cccc(O[C@@H]3OC(CO)C(O)C(O)C3O)c1C2=O (stereo partly drawn),562 nM (active)
17,CCOC(=O)c1cnc2c(C(=O)OCC)cnn2c1N,inactive
18,Cn1nc(-c2ccccc2)cc1NC(=O)CCCC(=O)O,inactive
19,CCOC(=O)/C(C#N)=C/Nc1ccsc1C(C)=O,inactive
20,CCCCn1cc([N+](=O)[O-])nc1C,inactive
21,COc1cccc(C2Oc3ccccc3C3CC(c4cccs4)=NN32)c1 (stereo not drawn),inactive
22,O=S(=O)(c1ccc(C(F)(F)F)cc1)N1CCCN(c2ccc(C(F)(F)F)cn2)CC1,inactive
23,N#Cc1c(-c2ccccc2Cl)c2c([nH]c1=O)-c1ccccc1OC2,inactive
24,O=C1c2ccccc2C(=O)c2c(Nc3ccc(CCO)cc3)ccc(O)c21,794 nM (active)
25,Cc1ccc(C)c(C(=O)CCC(=O)O)c1,inactive
26,Cc1ccc(C(=O)/C=C/N(C)C)cn1,inactive

row,SMILES,Potency
1,CNC(=O)/C(C#N)=C1\SC(Cc2ccc(F)cc2)C(=O)N1c1ccccc1C (stereo not drawn),inactive
2,O=c1oc2c(O)c(O)cc3c(=O)oc4c(O)c(O)cc1c4c23,158 nM (active)
3,CC(=O)Nc1ccc(S(=O)(=O)Nc2cc(-c3ccccc3)nn2C)cc1,inactive
4,Brc1ccc(C2Nc3cccc4cccc(c34)N2)o1,14100 nM (active)
5,COC(=O)c1cccnc1Oc1ccccc1,inactive
6,COc1ccccc1NC(=O)OCC#CCOC(=O)Nc1ccccc1OC,inactive
7,Cc1onc(-c2c(F)cccc2Cl)c1C(O)c1ccc(F)cc1 (stereo not drawn),inactive
8,CC(=O)NNC(=S)Nc1cccc(F)c1,inactive
9,Cc1ccn(C)c(=N)c1,inactive
10,CC(C)(C)c1ccc(CCC2OCC(C[N+]3(C)CCOCC3)O2)cc1 (stereo not drawn),inactive
11,CC(=O)Oc1cc(-c2coc3cc(OC(C)=O)c(OC(C)=O)c(OC(C)=O)c3c2=O)cc(OC(C)=O)c1OC(C)=O,1000 nM (active)
12,FC(F)(F)c1cccc(-n2c(Cn3nnc4ccccc43)n[nH]c2=S)c1,inactive
13,CCOC(=O)N1CCN(CC(=O)Nc2sc(CC)cc2C(=O)c2ccc(OC)cc2)CC1,inactive
14,CC(C)N(CCn1cnc2c([nH]c3ccccc32)c1=O)C(C)C,inactive
15,CC(c1ccccn1)N(CCN(C)C)C(=S)Nc1cccc(F)c1 (stereo not drawn),3440 nM (active)
16,N#Cc1cnn(-c2ccccc2)c1NC(=O)CN1CCOCC1,inactive
17,O=C(/C=C/c1ccc(O)c(O)c1)c1ccccc1O,inactive
18,O=S(=O)(Nc1cccc(CCc2ccccn2)c1)c1cc(Cl)ccc1Cl,inactive
19,Cc1cc(OCC(=O)c2cccc(C(F)(F)F)c2)n2cnnc2n1,inactive
20,CCCCc1cc(=O)oc2c(C)c(OCc3nn[nH]n3)ccc12,inactive
21,O=P(O)(O)c1cc(-c2ccccc2)oc1-c1ccccc1,inactive
22,CC(C)(C)c1ccc(NC(=S)NCc2cccnc2)cc1,inactive
23,NC(=S)N/N=C/c1ncc(C(F)(F)F)cc1Cl,25100 nM (active)
24,CCn1c(NC(=O)C(C)C)c(-c2cccs2)c(=O)c2ccccc21,inactive
25,COc1ccc(N/C=C2\C(=O)c3c(sc(C)c3C)N(C)S2(=O)=O)cc1,inactive
26,Cc1onc(-c2c(F)cccc2Cl)c1C(=O)Nc1ccccc1N1CCOCC1,inactive

row,SMILES,Potency
1,O=C(Nc1ccccc1)NC1CCCCNC1=O (stereo not drawn),inactive
2,CCOC(=O)c1nnn2c1nc(N1CCN(C)CC1)c1ccccc12,inactive
3,C/C(Cc1nnn(-c2cc(C)on2)n1)=N\O,inactive
4,O=C(Nc1ccc(Cl)cc1)Nc1ccc(C(=O)N2CCOCC2)cc1,inactive
5,O=C(OCC(O)COC(=O)c1cccnc1)c1cccnc1,inactive
6,CCOC(=O)Cc1csc(NC(=O)Cc2ccc(Br)cc2)n1,inactive
7,CCOC(=O)Cc1csc(NC(=O)Nc2cccc(OC)c2)n1,inactive
8,C[N+](C)(C)CCCN(Cc1ccc2c(c1)OCO2)C(=O)NC1CCCCC1,inactive
9,N#CC(C#N)=Cc1ccc(OC(=O)c2ccccn2)cc1,6120 nM (active)
10,Nc1nc(CCl)nc(Nc2ccc3ccccc3c2)n1,inactive
11,O=C(O)c1cnc2[nH]c3ccccc3n2c1=O,inactive
12,Cc1onc(-c2c(Cl)cccc2Cl)c1NC(=O)NC1CCSC1 (stereo not drawn),inactive
13,COCc1cc(O)c(O)c(O)c1-c1c(COC)cc(O)c(O)c1O,631 nM (active)
14,CN(C)C(=O)Nc1ccccc1,inactive
15,Nc1cc(=O)[nH]c(SCC(=O)Nc2cc(Cl)ccc2Cl)n1,inactive
16,Cc1ccc2nc(-c3ccc(N)cc3)sc2c1,inactive
17,N#C/C(=C\c1ccc(OC(=O)c2ccccn2)cc1)C(N)=O,4340 nM (active)
18,Cc1[nH]ncc1-c1ccccc1Cl,inactive
19,COc1ccc(/C=N/NC(=O)c2ccco2)cc1OCc1ccccc1,inactive
20,CCOC(=O)CC(=O)CSc1nc(CC)c(C)cc1C#N,inactive
21,NNC(=O)c1ccc(Cn2cccn2)o1,inactive
22,CCn1c(NC(=O)c2ccccc2F)c(-c2cccs2)c(=O)c2ccccc21,inactive
23,CCOc1cc(/C=N/n2c(C)nnc2C)ccc1O,inactive
24,Cc1ccc(N2CC(c3nc4ccccc4n3C)CC2=O)cc1 (stereo not drawn),inactive
25,O=c1cc2c(=O)oc3cc(O)c(O)oc3c2c(O)c1O,447 nM (active)
26,CCc1cccc(NC(=O)CCCCCC2NC(=O)NC2C)c1 (stereo not drawn),447 nM (active)

# — PubChem BioAssay AID504374 (National Center for Advancing Translational Sciences (NCATS), 2011)
